# Results published in PubChem BioAssay (Tox21).
# Inconclusive results are not listed. Where a call stands in place of a potency, no number is given. Unmarked numbers belong to inactive results. Calls of active or inactive are those of the source. Unless noted, calls come from the whole dose curve; as a rule, active = well fitted curve in the direction sought with a large enough effect in the repeat runs; inconclusive = weak or mixed curves; inactive = no such curve, though single readings can be large; an effect the other way counts as inactive or inconclusive.
# Experiments:
# [1] = qHTS assay to identify small molecule agonists of the vitamin D receptor (VDR) signaling pathway - cell viability counter screen (AID 743224); note: series mostly up to about 63 µM; nearly all actives have a fitted effect of over 50% in size
# How it was run: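 In parallel with the bla FRET readout, cytotoxicity toward VDR-bla cells after 16 h compound exposure was assessed by CellTiter-Glo, with luminescence recorded after a 30 min room-temperature incubation.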
# [2] = qHTS assay to identify small molecule antagonists of the vitamin D receptor (VDR) signaling pathway - cell viability counter screen (AID 743225); note: nearly all actives have a fitted effect of over 50% in size
# How it was run: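 Cytotoxicity counter screen read by CellTiter-Glo luminescence (30 min, room temperature) in the same wells as the VDR-bla antagonist readout. HEK 293T VDR-UAS-bla cells had 16 h at 37C with compound and 3 nM (final) 1-alpha,25-dihydroxyvitamin D3, then 2 h with FRET substrate.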
# [3] = qHTS assay to identify small molecule agonists of the NFkB signaling pathway (AID 1159509; active = well fitted curve in the direction sought with a large enough effect in the signal ratio in the repeat runs, not every such curve was filed as active; the % refers to the signal ratio; note: series mostly up to about 61 µM)
# How it was run: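 Beta-lactamase reporter assay run in quantitative high-throughput format on an NF-kB-responsive ME-180 line, with 5 hr compound treatment and a FRET-based blue/green fluorescence readout.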
# [4] = qHTS assay to identify small molecule agonists of the endoplasmic reticulum stress response signaling pathway - cell viability counter screen (AID 1159517; calls by dose curve; note: series mostly up to about 61 µM; nearly all actives have a fitted effect of over 50% in size)
# How it was run: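 After overnight attachment, ESRE-bla HeLa cells were treated with Tox21 library compounds for 5 hr. CellTiter-Glo luminescence, read 30 min post-addition at room temperature, reported viability.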
# [5] = qHTS assay to identify small molecule antagonists of the retinoid-related orphan receptor gamma (ROR-gamma) signaling pathway - cell viability counter screen (AID 1159520); note: nearly all actives have a fitted effect of over 50% in size
# How it was run: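 Cytotoxicity was read from cellular ATP (CellTiter-Glo luminescence) after 16 hr at 37 C with 1 uM doxycycline induction. The inducer was added 2 hr after compound transfer to Tet-on ROR gamma CHO cells.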
# [6] = target: Nuclear receptor ROR-gamma (Homo sapiens) (UniProt P51449); experiment: qHTS assay to identify small molecule antagonists of the retinoid-related orphan receptor gamma (ROR-gamma) signaling pathway (AID 1159521)
# How it was run: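 Antagonist read-out: drop in luminescence (ONE-Glo) from an RORE-LUC reporter in CHO cells with doxycycline-inducible ROR-gamma; 2 hr compound pretreatment, 1 uM doxycycline, 16 hr incubation at 37 C.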
# [7] = qHTS assay to identify small molecule agonists of the AP-1 signaling pathway - cell viability counter screen (AID 1159525; calls by dose curve; note: nearly all actives have a fitted effect of over 55% in size)
# How it was run: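 Intracellular ATP by Cell Titer Glo luminescence (30 min, RT) in the same ME-180 AP-1-bla wells after the 5 h compound exposure at 37 °C. Normalised to tetra n-octyl ammonium bromide and DMSO controls.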
# [8] = target: Retinoic acid receptor RXR-alpha (Homo sapiens) (UniProt P19793); experiment: qHTS assay to identify small molecule agonists of the RXR signaling pathway (AID 1159527; calls by dose curve; note: nearly all actives have a fitted effect of over 35% in size)
# Retinoic acid receptor RXR-alpha (Homo sapiens), sequence (P19793 whole entry, looked up): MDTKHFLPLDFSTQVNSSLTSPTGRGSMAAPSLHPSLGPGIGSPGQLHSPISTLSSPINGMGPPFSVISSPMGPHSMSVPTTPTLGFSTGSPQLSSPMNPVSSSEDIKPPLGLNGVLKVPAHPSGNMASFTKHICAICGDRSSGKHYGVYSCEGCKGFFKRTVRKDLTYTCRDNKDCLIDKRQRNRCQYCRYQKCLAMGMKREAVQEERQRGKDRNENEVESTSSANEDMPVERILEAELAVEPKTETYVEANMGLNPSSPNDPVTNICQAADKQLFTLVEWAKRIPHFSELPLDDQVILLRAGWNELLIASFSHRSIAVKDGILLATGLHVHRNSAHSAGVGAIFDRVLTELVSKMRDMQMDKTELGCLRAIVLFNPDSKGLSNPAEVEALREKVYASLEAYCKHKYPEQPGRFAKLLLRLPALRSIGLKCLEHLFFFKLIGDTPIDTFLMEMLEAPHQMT
# How it was run: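 Agonist-mode beta-lactamase reporter assay: HEK 293T RXR-alpha-UAS-bla cells treated 16 hr at 37 C with compounds, 9-cis retinoic acid as positive control. LiveBLAzer FRET substrate, 405 nm excitation, 460/530 nm emission.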
# [9] = qHTS assay to identify small molecule antagonists of the retinoid acid receptor (RAR) signaling pathway - cell viability counter screen (AID 1159551); note: nearly all actives have a fitted effect of over 35% in size
# How it was run: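 Viability of C3RL4 cells is quantified from ATP by luminescence after 6 h treatment at 37 C with compounds and 1 uM retinol.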
# [10] = qHTS assay to identify small molecule antagonists of the estrogen related receptor (ERR) signaling pathway from Tox21 library - cell viability counter screen (AID 1224834); note: nearly all actives have a fitted effect of over 30% in size
# How it was run: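 In this quantitative HTS format, ERR cells receive compounds in DMSO and are incubated for 17.5 h at 37 C. Live-cell protease activity is then detected with CellTiter-Fluor.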
# [11] = qHTS assay to identify small molecule agonists of the endoplasmic reticulum stress response signaling pathway (AID 1159516; active = well fitted activation curve with a large enough effect in the signal ratio in the repeat runs, not every such curve was filed as active; the % refers to the signal ratio)
# How it was run: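 Beta-lactamase expression from the ER stress response element in HeLa reporter cells is quantified with the LiveBLAzer B/G FRET substrate, read at 405 nm excitation after 2 hr at room temperature, following 5 hr compound treatment at 37 C.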
# [12] = qHTS assay to identify small molecule agonists of the retinoic acid receptor (RAR) signaling pathway (AID 1159553); note: potency is the fitted concentration of half-maximal effect
# How it was run: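 Compounds dissolved in DMSO were pinned onto C3RL4 cells seeded the previous day, and plates were held 6 hr at 37 C. RARE-driven luciferase output was then read by luminescence.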
# [13] = qHTS assay to identify small molecule antagonists of the estrogen related receptor (ERR) signaling pathway - cell viability counter screen (AID 1224818);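 note: series mostly up to about 46 µM; viability measured after 17.5 h of compound exposure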
# How it was run: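 Cytotoxicity check run alongside the ERR antagonist screen: cells exposed to test compounds 17.5 h at 37 C, viability taken as CellTiter-Fluor fluorescence intensity.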
# [14] = test system: estrogen-related receptor alpha (ERRalpha) with PGC-1alpha coactivator, human; experiment: qHTS assay to identify small molecule antagonists of the estrogen related receptor signaling pathway with the pleiotropic PPARgamma coactivator (PGC) (AID 1224821; calls by dose curve)
# How it was run: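 Screening used NTP's PGC/ERR cells, dosed via pin tool with compound in DMSO alongside positive and negative controls. After 18 h at 37 C, One-Glo reagent sat 30 min at room temperature before luminescence detection.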
# [15] = qHTS assay to identify small molecule antagonists of the estrogen related receptor signaling pathway with the pleiotropic PPARgamma coactivator (PGC) cell viability counter screen (AID 1224822;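 note: series mostly up to about 46 µM; viability read after 17.5 h compound exposure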)
# How it was run: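 Viable cell signal (CellTiter-Fluor, 30 min, 37 C/5% CO2) was measured in PGC/ERR cells after a 17.5 h compound incubation.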
# [16] = qHTS assay to identify small molecule agonists of the estrogen related receptor signaling pathway with the pleiotropic PPARgamma coactivator (PGC) (AID 1224823)
# How it was run: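 In this quantitative high-throughput screen, an 18 h, 37 C treatment of PGC/ERR cells with compounds in DMSO preceded a One-Glo luminescence read taken after 30 min at room temperature.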
# [17] = qHTS assay to identify small molecule agonists of the AP-1 signaling pathway (AID 1159526; calls by dose curve)
# [18] = qHTS assay to identify small molecule antagonists of the retinoic acid receptor (RAR) signaling pathway (AID 1159552; note: nearly all actives have a fitted effect of over 50% in size)
# How it was run: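 Luminescent RARE reporter read-out in C3RL4 cells: 6 hr co-treatment at 37 C of test compounds with retinol at 1 uM final. Cells plated overnight beforehand; luciferase reagent incubated 30 min at room temperature before reading.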
# [19] = qHTS assay to identify small molecule agonists of the RXR signaling pathway - cell viability counter screen (AID 1159529)
# How it was run: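 CellTiter-Glo luminescence gave viability in the wells also read for beta-lactamase. Cells (RXR-alpha-UAS-bla HEK 293T, 2% charcoal-stripped FBS medium) had 5 hr plating, then 16 hr compound exposure at 37 C; tetraoctyl ammonium bromide served as positive control.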
# [20] = qHTS assay to identify small molecule agonists of the NFkB signaling pathway - cell viability counter screen (AID 1159515; calls by dose curve; note: series mostly up to about 61 µM; nearly all actives have a fitted effect of over 55% in size)
# How it was run: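 Plate 2,000 NFkB-bla ME-180 cells/well; incubate overnight. Add compounds, 5 hr at 37 C. Add FRET substrate, 1.5 hr RT. Add CellTiter-Glo, 30 min RT; read luminescence.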
SMILES,Potency [1],Potency [2],outcome [3],outcome [4],Potency [5],Potency [6],outcome [7],Potency [8],outcome [9],Potency [10],outcome [11],Potency [12],outcome [13],outcome [14],outcome [15],outcome [16],Potency [17],Potency [18],Potency [19],outcome [20]
CCCCNc1ccc(C(=O)OCCN(CC)CC)cc1,inactive,inactive,inactive,inactive,inactive,inactive,inactive,inactive,inactive,inactive,–,–,–,–,–,–,–,–,–,–
C[C@]12CCC(=O)C=C1CC[C@@H]1[C@@H]2CC[C@@]2(C)[C@H]1CC[C@]2(O)C(=O)CO,inactive,inactive,inactive,inactive,inactive,inactive,–,–,inactive,inactive,inactive,inactive,inactive,inactive,inactive,inactive,–,–,–,–
CC(C)Nc1nc(N)nc(Cl)n1,–,inactive,inactive,inactive,inactive,–,inactive,inactive,inactive,inactive,inactive,inactive,–,–,–,–,inactive,inactive,–,–
CCCCC(CC)COC(=O)COc1cc(Cl)c(Cl)cc1Cl (centres undefined),inactive,inactive,inactive,inactive,inactive,–,inactive,inactive,inactive,inactive,inactive,inactive,–,–,–,–,inactive,inactive,inactive,–
Cc1cccc(C)c1NC(=O)CN1CCCCCC1,inactive,inactive,–,inactive,inactive,inactive,inactive,inactive,inactive,inactive,inactive,–,–,–,–,–,–,–,inactive,inactive
C=CC(C)(O)CC/C=C(\C)CCC=C(C)C (centres undefined),inactive,–,inactive,inactive,inactive,inactive,inactive,–,inactive,inactive,inactive,–,–,–,–,–,–,–,inactive,–
O=c1[nH]cnc2c1ncn2[C@@H]1O[C@H](CO)[C@@H](O)[C@H]1O,–,inactive,inactive,inactive,inactive,inactive,–,–,–,–,inactive,–,–,–,–,–,–,–,inactive,–
NC(=O)Cc1cccc(C(=O)c2ccccc2)c1N,inactive,inactive,inactive,–,inactive,–,inactive,–,inactive,inactive,inactive,inactive,–,–,–,–,inactive,inactive,inactive,–
FC(F)(F)C(Cl)(Cl)Cl,inactive,inactive,inactive,inactive,inactive,–,–,–,inactive,inactive,inactive,inactive,–,–,–,–,inactive,inactive,inactive,–
CC(C)c1ccccc1,–,inactive,inactive,–,inactive,inactive,–,inactive,inactive,inactive,–,–,–,–,–,–,–,inactive,–,inactive
O=C(O)C(=O)Cc1c[nH]c2ccccc12,inactive,inactive,inactive,inactive,inactive,inactive,inactive,–,inactive,inactive,–,34.4 µM (active),–,–,–,–,–,inactive,inactive,–
